High-throughput results from PubChem.
Shown are actives, neighbours in structure and some others; about 3.6% of the full set was active somewhere.
mHTT CaM bind – disrupts binding of mutant huntingtin to calmodulin. P42858. AlphaScreen His-mHTT/GST-CaM binding, luminescence. inhibition, % at 15 µM. 190,000 tested, 3.6% active;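 further: 0% = both proteins with DMSO and 100% = one protein alone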
Pf apPOL block – Pf-apPOL DNA polymerase inhibition | AID 1794808 | Recombinant Pf-apPOL, molecular beacon fluorescence, 1.5 h | inhibition, % at 10 µM | 210,000 tested, 0.25% active
* = called active by the depositor. No stated cut-off is given here; in the data, active means inhibition above about 50%; inactive means the rest.

For Cc1ccc(Cl)cc1NC(=O)N1CCC2(CC1)Nc1cc(F)ccc1-n1cccc12 the results were mHTT CaM bind 29 and Pf apPOL block 0.
For Oc1c(Cl)cc(Cl)cc1CNc1cccc(F)c1 the results were mHTT CaM bind 96* and Pf apPOL block -2.
For CC(=Cc1ccccc1)C=C1SC(=S)N(C(CCC(=O)O)C(=O)O)C1=O (stereo unspecified) the results were mHTT CaM bind 11 and Pf apPOL block -142.
For O=[N+]([O-])c1ccc(CSc2nnc(-c3cccnc3)n2Cc2ccco2)cc1 the results were mHTT CaM bind 0 and Pf apPOL block -2.
O=C(NCCCn1ccnc1)c1cc(-c2ccc(Br)cc2)nc2ccccc12 was read as mHTT CaM bind 44 and Pf apPOL block -2.
Screening COc1ccccc1C1CC(c2ccc(Br)cc2)Nc2nc(N)nn21 (stereo unspecified) returned mHTT CaM bind 47 and Pf apPOL block 0.
Screening CC(=O)NC(c1cccc([N+](=O)[O-])c1)c1ccc2cccnc2c1O (stereo unspecified) returned mHTT CaM bind 100* and Pf apPOL block 1.
For O=C(c1ccco1)N1CCCC(c2ccnc(Nc3ccccc3F)n2)C1 (stereo unspecified) the results were mHTT CaM bind 56* and Pf apPOL block 1.
`COc1ccc(NC(=O)Cn2c(C)nc3sc(C)c(C)c3c2=O)cc1Cl` gave mHTT CaM bind -4 and Pf apPOL block -2.
For Oc1ccc2ccccc2c1Sc1c(O)ccc2ccccc12 the results were mHTT CaM bind 59*.
COc1ccc(CNC(=O)c2ccc3[nH]c4c(c3c2)CN(C(C)=O)CC4)c(OC)c1 was read as mHTT CaM bind 51* and Pf apPOL block -3.
Screening O=C(CN1C(=O)C(c2ccccc2)=NC12CCCCC2)Nc1ccc(F)c(F)c1 returned mHTT CaM bind 100* and Pf apPOL block -12.
Cc1cc(C)n(-c2ccc(=O)n(CCNS(=O)(=O)Cc3ccccc3)n2)n1 was read as mHTT CaM bind -7 and Pf apPOL block -6.
`Cc1ccc(C(=O)N2CCC(COc3ccc(C(=O)N4CCCC4)cc3)CC2)cc1F` gave mHTT CaM bind -2 and Pf apPOL block -1.
For COc1cccc(/C=C2\N=C(c3cccc([N+](=O)[O-])c3)OC2=O)c1 the results were mHTT CaM bind 4 and Pf apPOL block 3.
`O=C(Nc1cccc(-c2nnc(-c3ccccc3)o2)c1)c1cccs1` gave mHTT CaM bind 6 and Pf apPOL block -2.
`CCC(C)NC(=O)c1ccc(-c2cccc(F)c2)nc1` (stereo unspecified) gave mHTT CaM bind -11 and Pf apPOL block -3.
For Cc1cc(C)n(C(=O)C2C(/C=C(\Cl)C(F)(F)F)C2(C)C)n1 (stereo unspecified) the results were mHTT CaM bind -12 and Pf apPOL block -8.
For COc1cc(-c2[nH]nc3c2C(c2ccc(C(F)(F)F)cc2)C(C#N)=C(N)O3)cc(OC)c1OC (stereo unspecified) the results were mHTT CaM bind 90* and Pf apPOL block -13.
For O=C(NC(c1ccc(Cl)cc1)c1ccc2cccnc2c1O)c1ccccc1 (stereo unspecified) the results were mHTT CaM bind 100* and Pf apPOL block -2.
`Cc1ccc(COC[C@H](CC(C)C)N2CCN(C(=O)c3cccc(C(F)(F)F)c3)CCC2=O)cc1` gave mHTT CaM bind 91* and Pf apPOL block -2.
Cn1c(=O)n(CC2CCCO2)c2cncnc21 (stereo unspecified) was read as mHTT CaM bind -3 and Pf apPOL block -2.
`COc1ccc(CN2CCc3nc(Nc4ccccc4F)ncc3C2)c(OC)c1` gave mHTT CaM bind 8 and Pf apPOL block -2.
Screening Cc1ccc(Cl)cc1NC(=O)CSc1nnc(NC(=O)c2ccc(Cl)cc2)s1 returned mHTT CaM bind -1 and Pf apPOL block -10.
COc1ccc(C=C2Oc3c(ccc4c3CN(c3ccc5c(c3)OCO5)CO4)C2=O)cc1OC was read as mHTT CaM bind 59* and Pf apPOL block 6.
`O=C(c1cn(-c2ccc(F)cc2F)c(=O)c2ccccc12)N1CCC(Cc2ccccc2)CC1` gave mHTT CaM bind 61* and Pf apPOL block -4.
`Cc1ccc(N2NC(=O)/C(=C\c3cccs3)C2=O)cc1Cl` gave mHTT CaM bind 2 and Pf apPOL block 0.
`COc1ccc(C(=O)N2CCc3c(c(C(=O)NCc4ccccc4)nn3C)C2)cc1OC` gave mHTT CaM bind 75* and Pf apPOL block -10.
COc1ccc(NC(=O)c2ccc(-c3ccc([N+](=O)[O-])cc3OC)o2)cc1Cl was read as mHTT CaM bind 42 and Pf apPOL block -7.
For O=C(Nc1cccc(F)c1)c1cccc(Br)c1 the results were mHTT CaM bind -22 and Pf apPOL block -10.
Screening O=C(NCc1ccccn1)c1cnn2c(-c3ccc(F)cc3)ccnc12 returned mHTT CaM bind -9 and Pf apPOL block -2.
CCCCNc1nc(SCC(=O)c2ccc(O)c(O)c2)nc2ccccc12 was read as mHTT CaM bind 64* and Pf apPOL block -5.
Screening N#CC1=C(N)C(C#N)(C#N)C(c2ccc(I)cc2)C=C1C1CC1 (stereo unspecified) returned mHTT CaM bind 58* and Pf apPOL block 1.
For O=C(Nc1ncn[nH]1)c1ccc2nc(-c3ccco3)c(-c3ccco3)nc2c1 the results were mHTT CaM bind 34 and Pf apPOL block 8.
